We go through nine compounds from PubChem BioAssay (Tox21).

Results filed as inconclusive are left out. Activity calls are given as the source filed them. Unless noted, the call rests on the fitted dose curve; in most records, active means well fitted curve in the direction sought with a large enough effect in the repeat runs; inconclusive means weak or mixed curves; inactive means no such curve, though single readings can be large; an effect the other way counts as inactive or inconclusive.

The nature of experiment [1]: qHTS assay to identify aromatase inhibitors - cell viability counter screen (AID 743084).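 Further: cells stimulated with testosterone during compound exposure; nearly all actives have a fitted effect of over 55% in size.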
Experiment [2] is described as follows: qHTS assay to identify small molecule that activate the aryl hydrocarbon receptor (AhR) signaling pathway - cell viability counter screen (AID 743086).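 Further: HepG2 liver cells carrying the AhR DRE luciferase reporter; series mostly up to about 70 µM; nearly all actives have a fitted effect of over 45% in size.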 An outline of the steps:
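HepG2-AhR-luc (HG2L7.5c1) cells, 4000/well, were preincubated 5 h at 37C, exposed to compound in qHTS format for 24 hr at 37C, then given CellTiter-Fluor for 30 min; viability was read as fluorescence in the reporter wells.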

Experiment [3] addresses Peroxisome proliferator-activated receptor gamma (Homo sapiens) (UniProt P37231). The experiment can be described thus: qHTS assay to identify small molecule agonists of the peroxisome proliferator-activated receptor gamma (PPARg) signaling pathway (AID 743094; active means well fitted activation curve with a large enough effect in the signal ratio in the repeat runs, not every such curve was filed as active; the % refers to the signal ratio). An outline of the steps:
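Beta-lactamase FRET fluorescence was the read-out after a 1 h room-temperature substrate step, following 17 h compound treatment at 37C of HEK293H cells expressing a UAS-driven bla reporter responsive to PPARg.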

Experiment [4] has the same target. The experiment can be described thus: qHTS assay to identify small molecule antagonists of the peroxisome proliferator-activated receptor gamma (PPARg) signaling pathway (AID 743191; calls by dose curve; further: series mostly up to about 63 µM; nearly all actives have a fitted effect of over 30% in size). Summed up: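 GeneBLAzer PPARg UAS-bla HEK293H cells carrying a UAS-driven beta-lactamase reporter were plated at 3000 cells/well, preincubated 5 h at 37C, then given compound for 17 h at 37C; LiveBLAzer B/G FRET substrate was read after 1 h at room temperature.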

Experiment [5] is described as follows: qHTS assay to identify small molecule antagonists of the peroxisome proliferator-activated receptor gamma (PPARg) signaling pathway - cell viability counter screen (AID 743194). Further: nearly all actives have a fitted effect of over 55% in size. The conditions noted are these: Potency: co-treated with 50 nM rosiglitazone. An outline of the steps:
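PPARg-UAS-bla HEK293H cells were plated, rested 5 h at 37 C, then treated with compounds plus rosiglitazone (50 nM final) for 17 h at 37 C; viability was then read by CellTiter-Glo luminescence after 30 min at room temperature.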

The nature of experiment [6]: qHTS assay for small molecule agonists of the antioxidant response element (ARE) signaling pathway (AID 743202; active means well fitted activation curve with a large enough effect in the signal ratio in the repeat runs, not every such curve was filed as active; the % refers to the signal ratio; further: potency means the concentration at half of the fitted maximal effect). An outline of the steps: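 Read-out: LiveBLAzer B/G FRET substrate fluorescence after 2 h at room temperature, following 16 h compound treatment at 37 C of HepG2 cells carrying an ARE-driven beta-lactamase reporter.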
Experiment [7] can be described thus: qHTS assay for small molecule agonists of the antioxidant response element (ARE) signaling pathway - cell viability counter screen (AID 743203; calls by dose curve; further: nearly all actives have a fitted effect of over 55% in size). An outline of the steps: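 HepG2 cells carrying ARE-driven beta-lactamase; 2,000 cells/well; 5 hrs plating; compound pinned from DMSO; 16 hrs 37C/5% CO2; CellTiter-Glo added; 30 min RT; luminescence.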
The nature of experiment [8]: qHTS assay for small molecule activators of the heat shock response signaling pathway - cell viability counter screen (AID 743209). Further: nearly all actives have a fitted effect of over 50% in size. Summed up:
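Luminescence from CellTiter-Glo, added after the beta-lactamase FRET read, gave the viability signal. Cells were HSE-bla HeLa treated with DMSO-dissolved compounds for 5 h at 37 C following overnight plating.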

A short description of experiment [9]: qHTS assay for small molecule activators of the heat shock response signaling pathway (AID 743210; active means well fitted activation curve with a large enough effect in the signal ratio in the repeat runs, with a control signal flat, not every such curve was filed as active; the % refers to the signal ratio; further: series mostly up to about 63 µM). Summed up:
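HSE-bla HeLa cells (beta-lactamase reporter under heat shock response elements) were exposed to compounds for 5 h at 37 C, then loaded with LiveBLAzer B/G FRET substrate for 2.5 h at room temperature before fluorescence reading.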

Experiment [10] is described as follows: qHTS assay to identify small molecule agonists of the peroxisome proliferator-activated receptor delta (PPARd) signaling pathway - cell viability counter screen (AID 743211). Further: nearly all actives have a fitted effect of over 55% in size. An outline of the steps:
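PPARd-bla HEK293H cells (UAS-beta-lactamase reporter) were treated with compounds for 17 h at 37 C. Viability was then read in the same wells by CellTiter-Glo luminescence after 30 min at room temperature.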

Experiment [11] in a line: qHTS assay to identify small molecule antagonists of the peroxisome proliferator-activated receptor delta (PPARd) signaling pathway - cell viability counter screen (AID 743213). Further: nearly all actives have a fitted effect of over 50% in size. An outline of the steps: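 Same-well viability: cells pre-incubated 5 h, dosed with compound plus 300 nM L165041, kept 17 h at 37 C, FRET substrate 2 h RT, then CellTiter-Glo 30 min RT and luminescence.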

The nature of experiment [12]: qHTS assay to identify small molecule agonists of the farnesoid-X-receptor (FXR) signaling pathway - cell viability counter screen (AID 743218). Further: nearly all actives have a fitted effect of over 45% in size. An outline of the steps:
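HEK 293T FXR-bla cells; 5 h pre-incubation, 16 h compound exposure at 37 C; LiveBLAzer substrate 2 h RT, then CellTiter-Glo 30 min RT, luminescence.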

Experiment [13] deals with Vitamin D3 receptor (Homo sapiens) (UniProt P11473). The experiment can be described thus: qHTS assay to identify small molecule agonists of the vitamin D receptor (VDR) signaling pathway (AID 743222; calls by dose curve). Summed up: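 VDR-bla cells, 2,000/well; 4 h preincubation 37C; cpd (DMSO) 16 h; LiveBLAzer B/G substrate 2 h RT; fluorescence intensity read.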
Sequence of Vitamin D3 receptor (Homo sapiens) (P11473 whole entry, looked up): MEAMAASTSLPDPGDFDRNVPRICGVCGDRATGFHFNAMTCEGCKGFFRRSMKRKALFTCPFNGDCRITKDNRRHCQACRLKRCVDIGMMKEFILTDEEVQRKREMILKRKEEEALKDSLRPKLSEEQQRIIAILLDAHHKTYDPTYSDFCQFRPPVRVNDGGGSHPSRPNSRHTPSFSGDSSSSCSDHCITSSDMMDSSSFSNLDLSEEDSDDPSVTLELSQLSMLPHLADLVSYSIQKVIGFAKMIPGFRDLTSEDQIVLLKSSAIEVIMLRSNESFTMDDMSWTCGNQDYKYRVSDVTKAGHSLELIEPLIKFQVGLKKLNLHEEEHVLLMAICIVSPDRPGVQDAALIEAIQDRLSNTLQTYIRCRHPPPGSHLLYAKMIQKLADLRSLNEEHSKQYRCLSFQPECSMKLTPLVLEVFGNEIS
For experiment [14] the target is unchanged. The experiment can be described thus: qHTS assay to identify small molecule antagonists of the vitamin D receptor (VDR) signaling pathway (AID 743223; active means well fitted inhibition curve with a large enough effect in the signal ratio in the repeat runs, not every such curve was filed as active; the % refers to the signal ratio). An outline of the steps:
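VDR-bla cells were plated, incubated 4 h at 37C, then given compound and 1alpha,25-dihydroxyvitamin D3 (3 nM final). After 16 h at 37C, LiveBLAzer B/G FRET substrate was added for 2 h at room temperature and fluorescence read.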

In experiment [15] the target is Peroxisome proliferator-activated receptor delta (Homo sapiens) (UniProt Q03181). The experiment can be described thus: qHTS assay to identify small molecule antagonists of the peroxisome proliferator-activated receptor delta (PPARd) signaling pathway (AID 743215; active means well fitted inhibition curve with a large enough effect in the signal ratio in the repeat runs, not every such curve was filed as active; the % refers to the signal ratio;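 further: cells stimulated with agonist L165041 at 300 nM final during compound exposure; series mostly up to about 62 µM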). Summed up: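 Read-out is beta-lactamase FRET fluorescence, measured 2 h after substrate addition at room temperature. Beforehand, UAS-bla HEK293H cells carrying the PPARd reporter were exposed to compounds with L165041 at 300 nM final for 17 h at 37 C.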
Sequence of Peroxisome proliferator-activated receptor delta (Homo sapiens) (Q03181 whole entry, looked up): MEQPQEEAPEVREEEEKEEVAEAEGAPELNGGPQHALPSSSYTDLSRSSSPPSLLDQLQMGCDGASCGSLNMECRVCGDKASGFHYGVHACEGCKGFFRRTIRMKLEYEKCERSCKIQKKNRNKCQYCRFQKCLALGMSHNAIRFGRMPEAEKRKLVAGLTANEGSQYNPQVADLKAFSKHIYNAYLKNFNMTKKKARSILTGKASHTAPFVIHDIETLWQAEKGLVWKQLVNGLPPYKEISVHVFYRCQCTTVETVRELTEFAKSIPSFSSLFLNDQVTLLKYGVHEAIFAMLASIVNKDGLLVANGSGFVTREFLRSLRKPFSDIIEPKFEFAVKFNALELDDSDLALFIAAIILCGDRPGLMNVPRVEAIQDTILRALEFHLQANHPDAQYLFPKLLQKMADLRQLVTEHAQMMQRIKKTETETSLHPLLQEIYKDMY

Experiment [16] in a line: qHTS assay to identify small molecule antagonists of the farnesoid-X-receptor (FXR) signaling pathway - cell viability counter screen (AID 743221; active means well fitted cell-killing curve with a large enough effect in the repeat runs, not every such curve was filed as active; further: nearly all actives have a fitted effect of over 50% in size). Summed up:
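FXR-UAS-bla HEK 293T cells were treated with test compounds plus chenodeoxycholic acid (50 uM final) for 16 h at 37 C. Cell viability in the same wells was then read as CellTiter-Glo luminescence after 30 min at room temperature.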

In experiment [17] the target is Aryl hydrocarbon receptor (Homo sapiens) (UniProt P35869). The experiment can be described thus: qHTS assay to identify small molecule that activate the aryl hydrocarbon receptor (AhR) signaling pathway (AID 743085).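 Further: HG2L7.5c1 human HepG2 liver cells with stably integrated DRE-driven firefly reporter; series mostly up to about 70 µM; nearly all actives have a fitted effect of over 15% in size.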 An outline of the steps:
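HepG2 cells (HG2L7.5c1) stably carrying a firefly luciferase reporter driven by 20 dioxin responsive elements were exposed to compound for 24 h at 37C after a 5 h settling period; luminescence rise (ONE-Glo) indicated activation.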

In experiment [18] the target is Bile acid receptor (Homo sapiens) (UniProt Q96RI1). The experiment can be described thus: qHTS assay to identify small molecule antagonists of the farnesoid-X-receptor (FXR) signaling pathway (AID 743217; active means well fitted inhibition curve with a large enough effect in the signal ratio in the repeat runs, not every such curve was filed as active; the % refers to the signal ratio). Summed up:
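HEK 293T FXR-UAS-bla, 5000 cells/well; compound + CDCA 50 uM final; 16 h, 37 °C; B/G FRET substrate 2 h RT; fluorescence.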

The target is the same in experiment [19]. The experiment is described as follows: qHTS assay to identify small molecule agonists of the farnesoid-X-receptor (FXR) signaling pathway (AID 743220; active means well fitted activation curve with a large enough effect in the signal ratio in the repeat runs, not every such curve was filed as active; the % refers to the signal ratio). Summed up:
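Beta-lactamase reporter under UAS control in GeneBLAzer FXR HEK 293T cells (5000/well) measured with LiveBLAzer FRET substrate after 2 h at room temperature. Compound exposure lasted 16 h at 37C.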

Experiment [20] deals with Peroxisome proliferator-activated receptor delta (Homo sapiens) (UniProt Q03181). The experiment is described as follows: qHTS assay to identify small molecule agonists of the peroxisome proliferator-activated receptor delta (PPARd) signaling pathway (AID 743212; calls by dose curve). Summed up:
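GeneBLAzer PPARd UAS-bla HEK293H cells (beta-lactamase reporter under UAS control), plated and rested 5 h at 37 C, then exposed to compounds in DMSO at 37 C; LiveBLAzer B/G FRET substrate added, 2 h room temperature, fluorescence read.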

Sequence of Aryl hydrocarbon receptor (Homo sapiens) (P35869 whole entry, looked up): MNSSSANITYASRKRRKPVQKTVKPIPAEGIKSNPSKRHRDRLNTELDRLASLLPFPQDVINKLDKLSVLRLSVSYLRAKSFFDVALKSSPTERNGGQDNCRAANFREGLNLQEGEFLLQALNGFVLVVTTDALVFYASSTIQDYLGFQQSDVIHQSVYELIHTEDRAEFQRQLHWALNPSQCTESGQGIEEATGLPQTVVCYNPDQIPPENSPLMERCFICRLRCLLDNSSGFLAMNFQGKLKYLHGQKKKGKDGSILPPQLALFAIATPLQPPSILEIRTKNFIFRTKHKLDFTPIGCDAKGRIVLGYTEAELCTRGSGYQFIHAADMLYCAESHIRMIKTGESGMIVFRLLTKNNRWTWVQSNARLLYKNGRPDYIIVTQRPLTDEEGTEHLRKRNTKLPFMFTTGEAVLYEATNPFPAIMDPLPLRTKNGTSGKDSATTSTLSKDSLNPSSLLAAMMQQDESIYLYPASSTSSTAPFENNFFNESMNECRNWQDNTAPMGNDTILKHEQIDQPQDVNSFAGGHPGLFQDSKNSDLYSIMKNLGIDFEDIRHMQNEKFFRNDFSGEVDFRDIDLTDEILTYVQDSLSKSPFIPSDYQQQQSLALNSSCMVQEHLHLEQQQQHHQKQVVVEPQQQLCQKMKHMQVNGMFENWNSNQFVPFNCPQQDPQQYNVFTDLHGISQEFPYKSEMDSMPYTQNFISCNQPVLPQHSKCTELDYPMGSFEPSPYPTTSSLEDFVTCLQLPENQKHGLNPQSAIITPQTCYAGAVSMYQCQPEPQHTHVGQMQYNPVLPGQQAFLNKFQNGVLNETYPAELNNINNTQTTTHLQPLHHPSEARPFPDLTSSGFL
Sequence of Bile acid receptor (Homo sapiens) (Q96RI1 whole entry, looked up): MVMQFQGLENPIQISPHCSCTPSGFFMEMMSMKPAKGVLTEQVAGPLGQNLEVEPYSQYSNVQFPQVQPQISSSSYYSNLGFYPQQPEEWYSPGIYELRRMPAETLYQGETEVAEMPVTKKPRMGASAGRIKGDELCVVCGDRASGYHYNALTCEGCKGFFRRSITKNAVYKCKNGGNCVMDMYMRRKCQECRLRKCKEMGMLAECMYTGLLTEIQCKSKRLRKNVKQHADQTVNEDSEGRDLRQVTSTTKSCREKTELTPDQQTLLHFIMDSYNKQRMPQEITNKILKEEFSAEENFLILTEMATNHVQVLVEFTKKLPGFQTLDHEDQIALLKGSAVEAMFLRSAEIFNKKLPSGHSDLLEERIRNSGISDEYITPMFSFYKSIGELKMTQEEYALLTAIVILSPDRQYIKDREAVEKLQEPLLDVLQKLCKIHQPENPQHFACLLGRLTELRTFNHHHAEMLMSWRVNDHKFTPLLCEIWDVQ
Sequence of Peroxisome proliferator-activated receptor gamma (Homo sapiens) (P37231 whole entry, looked up): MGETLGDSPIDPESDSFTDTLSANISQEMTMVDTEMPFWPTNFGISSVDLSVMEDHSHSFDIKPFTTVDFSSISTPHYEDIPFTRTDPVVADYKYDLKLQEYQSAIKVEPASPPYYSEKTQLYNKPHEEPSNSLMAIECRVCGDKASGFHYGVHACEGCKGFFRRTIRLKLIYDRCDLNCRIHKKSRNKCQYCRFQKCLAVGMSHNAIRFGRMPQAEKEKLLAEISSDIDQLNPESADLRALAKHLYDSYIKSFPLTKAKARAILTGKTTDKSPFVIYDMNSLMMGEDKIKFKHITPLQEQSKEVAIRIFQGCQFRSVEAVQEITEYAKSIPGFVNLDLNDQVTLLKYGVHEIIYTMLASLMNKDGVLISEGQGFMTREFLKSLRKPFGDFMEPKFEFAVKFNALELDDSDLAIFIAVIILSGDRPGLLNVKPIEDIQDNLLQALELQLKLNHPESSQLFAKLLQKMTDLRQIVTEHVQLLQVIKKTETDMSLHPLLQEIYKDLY

On to `O=CCCl`, for which the Potency entry in experiment [1], in experiment [2], in experiment [4], in experiment [5], in experiment [6] and in [7] was “inactive” throughout. The Potency entry in experiment [8], in experiment [9], in experiment [10], in [11] and in experiment [12] was “inactive” each time. In addition, the compound was classed as inactive in [3], in experiment [13] and in experiment [14].
As to `CCC1(CC)C(=O)C=CNC1=O`, the Potency entry in experiment [1], in experiment [2], in [4], in experiment [5], in experiment [6] and in experiment [7] was “inactive” throughout. In addition, the Potency entry in experiment [8], in experiment [9], in experiment [10], in experiment [11], in [15] and in experiment [12] was “inactive” each time. For the same compound, in experiment [16], the Potency entry is “inactive”. Besides, the call in [3] was inactive.
Take `O=C(Cl)c1ccccc1`: the Potency entry in [1], in [17], in [2], in experiment [7], in experiment [8] and in experiment [9] was “inactive” throughout. Also, the Potency result in experiment [10], in experiment [11], in experiment [15] and in experiment [16] was “inactive” throughout. The compound was classed as inactive in experiment [18], in experiment [19], in experiment [13] and in experiment [14].
In the case of `CC[C@@H](CO)NC(=O)[C@@H]1C=C2c3cccc4[nH]cc(c34)C[C@H]2N(C)C1`, the Potency result in experiment [1], in experiment [17], in [2], in [5], in experiment [6] and in [7] was “inactive” each time. Besides, the Potency entry in experiment [8], in experiment [10], in [11], in experiment [15], in [12] and in [16] was “inactive” throughout. The call in experiment [20] was inactive.
In the case of `Oc1ccc(Cc2ccc(O)cc2)cc1`, the Potency result in experiment [1], in experiment [17], in experiment [2], in experiment [5], in experiment [7] and in experiment [8] was “inactive” throughout. The Potency entry in experiment [10], in [15], in experiment [12] and in experiment [16] was “inactive” in each case. For the same compound, in experiment [6], the Potency is 27.5 µM (active). For the same compound, the compound was classed as inactive in experiment [20].
Take `CCN[C@H](C)Cc1cccc(C(F)(F)F)c1`: the Potency result in [1], in experiment [17], in experiment [4], in experiment [5], in experiment [7] and in experiment [8] was “inactive” each time. Further, the Potency result in [9], in experiment [10], in [11], in [15], in experiment [12] and in experiment [16] was “inactive” each time. The outcome in experiment [3] and in experiment [18] was inactive.
Turning to `O=C1CCCCC1Cl` (configuration not stated), the Potency result in experiment [1], in [17], in experiment [2], in [5], in experiment [7] and in experiment [8] was “inactive” throughout. In addition, the Potency entry in experiment [10], in [11], in [15] and in experiment [12] was “inactive” throughout. The compound was called inactive in [20], in [18], in experiment [19], in [13] and in [14].
`O=C(O)c1c(Cl)ccc2cc(Cl)cnc12`: the Potency entry in experiment [1], in experiment [17], in [2], in [5], in [7] and in experiment [8] was “inactive” in each case. For the same compound, the Potency result in [9], in experiment [10], in experiment [11], in experiment [15], in [12] and in [16] was “inactive” throughout. For the same compound, the compound was called inactive in experiment [20], in [18], in experiment [19], in [13] and in [14].
As to `O=P(O)(O)c1ccccc1`, the Potency result in experiment [1], in [17], in experiment [2], in experiment [5], in experiment [6] and in experiment [7] was “inactive” each time. Also, the Potency result in experiment [8], in [9], in experiment [10], in experiment [11], in experiment [12] and in experiment [16] was “inactive” throughout. For the same compound, the compound was classed as inactive in [13] and in experiment [14].
